The nature of test [1]: Nuclear factor erythroid 2-related factor 2/antioxidant responsive element (Nrf2/ARE) small molecule agonists: qHTS cell viability counter screen in human keratinocytes (AID 1919968; active = well fitted curve in the direction sought with a large enough effect in the repeat runs; an effect the other way counts as inactive or inconclusive; also: nearly all actives have a fitted effect of over 55% in size; also: potency is read from the fitted curve at half-maximal effect). A digest of the protocol:
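KeratinoSens cells (HaCaT keratinocytes stably carrying an ARE-luciferase reporter) were seeded at 1,500 cells/well and rested 5 h at 37 C/5% CO2. They were then exposed to compounds in DMSO for 23 h. Viability was read by CellTiter-Fluor fluorescence after 1 h.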
For orientation: In qHTS, concentration-response curves come from the screen itself.

Test [2] is described as follows: Nuclear factor erythroid 2-related factor 2/antioxidant responsive element (Nrf2/ARE) small molecule agonists: luciferase reporter gene qHTS assay in human keratinocytes (AID 1919969). Also: nearly all actives have a fitted effect of over 35% in size. Also: potency is read from the fitted curve at half-maximal effect.
In test [3] the target is Gonadotropin-releasing hormone receptor (Homo sapiens) (UniProt P30968). Description: Human gonadotropin-releasing hormone receptor (GnRHR) small molecule agonists, calcium flux assay in GnRHR-HEK293 cells (AID 1920063). Also: nearly all actives have a fitted effect of over 35% in size. A digest of the protocol: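 HEK293 cells stably expressing human GnRHR were plated 18 h at 37 °C, loaded with calcium dye 1 h at 37 °C, then given compound in agonist mode; fluorescence (Ex/Em 480/540) read kinetically for 3 min at 1 s intervals.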
Gonadotropin-releasing hormone receptor (Homo sapiens), sequence (P30968 whole entry, looked up): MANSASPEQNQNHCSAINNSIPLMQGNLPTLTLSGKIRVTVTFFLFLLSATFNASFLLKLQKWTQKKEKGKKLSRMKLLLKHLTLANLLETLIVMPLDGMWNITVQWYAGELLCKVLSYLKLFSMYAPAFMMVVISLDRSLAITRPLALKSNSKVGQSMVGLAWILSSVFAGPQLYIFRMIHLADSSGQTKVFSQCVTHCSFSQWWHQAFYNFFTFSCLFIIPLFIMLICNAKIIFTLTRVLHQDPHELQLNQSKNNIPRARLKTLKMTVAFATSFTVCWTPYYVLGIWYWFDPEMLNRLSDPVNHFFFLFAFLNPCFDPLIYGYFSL
A general note: Calcium assays in cells follow changes in intracellular calcium, usually with a dye or a luminescent sensor.

In test [4] the target is KiSS-1 receptor (Homo sapiens) (UniProt Q969F8). The experiment in a line: Human kisspeptin (KISS1R) small molecule agonists, calcium flux assay in KISS1R-HEK293 cells (AID 1920064; active = well fitted curve in the direction sought with a large enough effect in the repeat runs; an effect the other way counts as inactive or inconclusive). In outline:
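HEK293 cells stably expressing human KISS1R were plated 18 h at 37 °C, loaded with calcium dye for 1 h at 37 °C, then given compound by pin tool. Fluorescence (Ex/Em 480/540) was read kinetically for 3 min.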

The nature of test [5]: G protein-coupled receptor (GPCR) small molecule agonists, calcium flux assay: HEK293 wild type cell line counter screen (AID 1920065). A digest of the protocol: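 Cells were plated and cultured 18 h at 37 C/5% CO2, then loaded with calcium dye for 1 h at 37 C. Compounds in DMSO were pin-transferred in agonist mode, and fluorescence (Ex/Em 480/540) was read kinetically for 3 min at 1 s intervals.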

A short description of test [6]: p53 small molecule agonists, cell-based qHTS assay with human liver microsomes: qHTS cell viability counter screen (AID 1963579). Also: nearly all actives have a fitted effect of over 45% in size. A digest of the protocol:
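Metabolically activated exposure: compounds, human liver microsomes and NADPH (0.5 mg/mL final apiece) were added to p53RE-bla cells seeded 5 h earlier, left 16 h at 37 C, and then assessed for viability by CellTiter-Glo luminescence.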

Test [7] is described as follows: p53 small molecule agonists, cell-based qHTS assay: qHTS cell viability counter screen (AID 1963581). Also: nearly all actives have a fitted effect of over 45% in size. In outline: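 p53RE-bla HCT-116 cells were exposed to compounds for 16 h at 37 C; after the beta-lactamase FRET read in the same wells, CellTiter-Glo was added and luminescence (intracellular ATP) read after 30 min at room temperature.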
A short description of test [8]: p53 small molecule agonists, cell-based qHTS assay (AID 1963582; active = well fitted activation curve with a large enough effect in the signal ratio in the repeat runs, not every such curve was filed as active; the % refers to the signal ratio). In outline:
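p53RE-bla beta-lactamase reporter cells rested 5 h at 37 C/5% CO2, then received compounds in DMSO by pin transfer and were incubated 16 h at 37 C. LiveBLAzer B/G FRET substrate was loaded for 2 h at room temperature before fluorescence reading.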

Test [9] deals with 5-hydroxytryptamine receptor 2A (Homo sapiens) (UniProt P28223). Description: 5-hydroxytryptamine receptor 2A (HTR2A) small molecule antagonists, cell-based qHTS assay (AID 1963586). Also: nearly all actives have a fitted effect of over 45% in size. In outline:
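Antagonist-mode intracellular calcium assay: DOI (4 nM) added after 5 min compound pre-incubation at room temperature to dye-loaded HTR2A-CHO cells. Fluorescence followed for 3 min, sampled every second.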

In test [10] the target is Muscarinic acetylcholine receptor M1 (Homo sapiens) (UniProt P11229). Description: Cholinergic receptor muscarinic 1 (CHRM1) small molecule antagonists, cell-based qHTS assay (AID 1963588). Also: nearly all actives have a fitted effect of over 40% in size. A digest of the protocol:
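CHRM1-CHO calcium-flux assay, antagonist mode. Cells were seeded 18 h, dye-loaded 1 h at 37 C and given compound for 5 min at RT, then acetylcholine was added at 50nM. FDSS fluorescence was read 3 min; 15 concentrations, three runs.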

The target is the same in test [11]. The experiment in a line: Cholinergic receptor muscarinic 1 (CHRM1) small molecule agonists, cell-based qHTS assay (AID 1963589). Also: nearly all actives have a fitted effect of over 35% in size. A digest of the protocol:
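CHO cells stably expressing human CHRM1, seeded 18 h at 37 C/5% CO2, dye-loaded 1 h at 37 C, then given compound in agonist mode; intracellular calcium fluorescence read kinetically at 1 s intervals. Fifteen concentrations, three independent runs.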

Test [12] is described as follows: cAMP Responsive Elements (CRE) small molecule agonists, cell-based qHTS assay (AID 1963590). A digest of the protocol: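 CRE-bla HEK 293T cells in DMEM with 10% dialyzed FBS, NEAA, pyruvate and 25 mM HEPES were plated 18 h at 37 C/5% CO2, then exposed to compounds in DMSO for 3 h before LiveBLAzer B/G FRET substrate addition.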
Test [13] is described as follows: cAMP Responsive Elements (CRE) small molecule antagonists, cell-based qHTS assay (AID 1963591; active = well fitted inhibition curve with a large enough effect in the signal ratio in the repeat runs, not every such curve was filed as active; the % refers to the signal ratio). In outline:
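CRE-bla HEK293T cells were plated 18 h at 37 °C/5% CO2, pinned with compound in DMSO, then stimulated with NKH477 at 0.25 uM final for 3 h. LiveBLAzer B/G FRET substrate was added and plates incubated 2 h at room temperature.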

The target of test [14] is Beta-2 adrenergic receptor (Homo sapiens) (UniProt P07550). Description: Adrenergic beta2 receptor (ADRB2) small molecule antagonists, cell-based qHTS assay (AID 1963592). Also: series mostly up to about 92 µM; nearly all actives have a fitted effect of over 50% in size. A digest of the protocol:
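Cells (CHO, stable ADRB2 overexpression) incubated 18-20hr at 37C; compounds added from DMSO; agonist mix (1nM isoproterenol, 100uM IBMX, 25uM Ro-20-1724) added; 0.5hr RT; d2-cAMP and anti-cAMP-cryptate added; 1hr RT; 665/615 nm read.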

The target is the same in test [15]. The experiment in a line: Adrenergic beta2 receptor (ADRB2) small molecule agonists, cell-based qHTS assay (AID 1963593).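 Also: CHO cells stably overexpressing human ADRB2.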 In outline:
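CHO cells stably over-expressing ADRB2 were plated overnight at 37C, then dosed with compounds plus a stimulation mix containing 100uM IBMX and 25uM Ro-20-1724 for 0.5hr at room temperature. cAMP was measured by HTRF competition, 1hr.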

The target in test [16] is D(2) dopamine receptor (Homo sapiens) (UniProt P14416). Description: Dopamine D2 receptor (DRD2) small molecule agonists, cell-based qHTS assay (AID 1963594). Also: nearly all actives have a fitted effect of over 35% in size. A digest of the protocol:
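cAMP accumulation in DRD2-HEK293 cells measured by HTRF after 1 h detection; compounds added 10 min before NKH477 (200nM […]) forskolin-analogue stimulation, 30 min at room temperature, with Ro20-1724 present at 0.1 mM final.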

For test [17] the target is unchanged. The experiment in a line: Dopamine D2 receptor (DRD2) small molecule antagonists, cell-based qHTS assay (AID 1963595; active = well fitted inhibition curve with a large enough effect in the signal ratio in the repeat runs, with a control signal flat; the % refers to the signal ratio). In outline:
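Antagonism was scored as restored cAMP in HEK293-DRD2 cells. These cells were stimulated with 200 nM NKH477 and 12 nM quinpirole for 30 min at room temperature, in the presence of 0.1 mM Ro20-1724.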

A short description of test [18]: p53 small molecule agonists, cell-based qHTS assay with rat liver microsomes (AID 1963578). In outline:
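Agonist mode in p53RE-bla reporter cells, with compounds co-incubated 16 h at 37 C alongside 0.5 mg/mL rat liver microsomes and 0.5 mg/mL NADPH (final), followed by a 2 h LiveBLAzer detection step.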

The target in test [19] is 5-hydroxytryptamine receptor 2A (Homo sapiens) (UniProt P28223). Description: 5-hydroxytryptamine receptor 2A (HTR2A) small molecule agonists, cell-based qHTS assay (AID 1963587). Also: nearly all actives have a fitted effect of over 30% in size. A digest of the protocol:
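Kinetic calcium-flux fluorescence (2 min, 1 sec intervals) after compound addition in agonist mode. HTR2A-CHO cells were cultured 18 h, then dye-loaded 1 h at 37 C.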

Test [20] in a line: p53 small molecule agonists, cell-based qHTS assay with rat liver microsomes: qHTS cell viability counter screen (AID 1963580). Also: nearly all actives have a fitted effect of over 45% in size. In outline:
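HCT-116 p53RE-bla, 4,000 cells/well, 5 h pre-incubation; cpd + rat liver microsomes 0.5 mg/mL + NADPH 0.5 mg/mL (final); 16 h, 37 C; CellTiter-Glo, 30 min RT; luminescence.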

SMILES strings stand for the structures. A number with no mark means an inactive call. Inconclusive results are not listed. The source made the active and inactive calls. Unless noted, calls follow the shape of the full dose curve.

Muscarinic acetylcholine receptor M1 (Homo sapiens), sequence (P11229 whole entry, looked up): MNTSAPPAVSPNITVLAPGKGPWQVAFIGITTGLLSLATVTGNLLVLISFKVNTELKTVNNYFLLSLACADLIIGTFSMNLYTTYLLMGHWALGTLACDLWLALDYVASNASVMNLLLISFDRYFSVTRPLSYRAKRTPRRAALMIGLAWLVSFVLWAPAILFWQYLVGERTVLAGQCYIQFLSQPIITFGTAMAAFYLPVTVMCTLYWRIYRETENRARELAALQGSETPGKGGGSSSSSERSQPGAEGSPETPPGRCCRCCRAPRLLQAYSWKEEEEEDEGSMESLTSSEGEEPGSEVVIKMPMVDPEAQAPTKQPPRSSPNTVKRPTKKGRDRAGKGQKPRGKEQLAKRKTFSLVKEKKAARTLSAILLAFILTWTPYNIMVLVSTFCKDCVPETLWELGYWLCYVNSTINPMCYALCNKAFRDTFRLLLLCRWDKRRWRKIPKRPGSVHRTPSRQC
Beta-2 adrenergic receptor (Homo sapiens), sequence (P07550 whole entry, looked up): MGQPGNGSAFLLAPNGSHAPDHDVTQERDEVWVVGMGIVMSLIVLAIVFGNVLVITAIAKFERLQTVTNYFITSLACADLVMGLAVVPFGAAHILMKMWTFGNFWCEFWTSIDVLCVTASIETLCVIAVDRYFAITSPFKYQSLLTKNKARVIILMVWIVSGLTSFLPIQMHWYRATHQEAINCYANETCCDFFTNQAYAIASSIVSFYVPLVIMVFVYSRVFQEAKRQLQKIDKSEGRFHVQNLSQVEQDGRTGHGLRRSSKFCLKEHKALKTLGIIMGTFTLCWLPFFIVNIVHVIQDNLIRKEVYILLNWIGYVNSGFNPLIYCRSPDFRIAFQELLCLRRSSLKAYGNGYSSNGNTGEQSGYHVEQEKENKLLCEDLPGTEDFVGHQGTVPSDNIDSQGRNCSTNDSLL
5-hydroxytryptamine receptor 2A (Homo sapiens), sequence (P28223 whole entry, looked up): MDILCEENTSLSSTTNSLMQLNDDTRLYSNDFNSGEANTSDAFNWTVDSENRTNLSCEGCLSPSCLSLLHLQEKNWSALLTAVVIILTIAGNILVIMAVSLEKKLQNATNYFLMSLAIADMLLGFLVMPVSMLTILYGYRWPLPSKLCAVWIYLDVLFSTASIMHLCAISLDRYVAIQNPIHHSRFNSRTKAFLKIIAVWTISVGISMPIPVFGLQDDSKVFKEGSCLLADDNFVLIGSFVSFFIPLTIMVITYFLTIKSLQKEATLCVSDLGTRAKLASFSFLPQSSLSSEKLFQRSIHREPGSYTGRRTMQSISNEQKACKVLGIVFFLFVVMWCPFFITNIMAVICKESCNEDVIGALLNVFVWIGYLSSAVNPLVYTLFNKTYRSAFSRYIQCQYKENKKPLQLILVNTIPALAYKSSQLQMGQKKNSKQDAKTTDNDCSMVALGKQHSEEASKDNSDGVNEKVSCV
KiSS-1 receptor (Homo sapiens), sequence (Q969F8 whole entry, looked up): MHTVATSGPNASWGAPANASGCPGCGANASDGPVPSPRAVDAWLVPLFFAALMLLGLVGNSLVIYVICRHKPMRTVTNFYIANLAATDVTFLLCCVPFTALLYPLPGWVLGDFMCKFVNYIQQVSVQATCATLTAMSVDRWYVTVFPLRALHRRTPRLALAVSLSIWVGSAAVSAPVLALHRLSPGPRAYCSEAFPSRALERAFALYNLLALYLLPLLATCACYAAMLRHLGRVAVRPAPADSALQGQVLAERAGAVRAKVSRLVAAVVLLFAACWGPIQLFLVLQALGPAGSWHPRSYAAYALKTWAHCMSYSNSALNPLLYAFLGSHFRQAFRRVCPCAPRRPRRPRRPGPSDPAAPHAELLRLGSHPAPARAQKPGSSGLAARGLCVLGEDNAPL
D(2) dopamine receptor (Homo sapiens), sequence (P14416 whole entry, looked up): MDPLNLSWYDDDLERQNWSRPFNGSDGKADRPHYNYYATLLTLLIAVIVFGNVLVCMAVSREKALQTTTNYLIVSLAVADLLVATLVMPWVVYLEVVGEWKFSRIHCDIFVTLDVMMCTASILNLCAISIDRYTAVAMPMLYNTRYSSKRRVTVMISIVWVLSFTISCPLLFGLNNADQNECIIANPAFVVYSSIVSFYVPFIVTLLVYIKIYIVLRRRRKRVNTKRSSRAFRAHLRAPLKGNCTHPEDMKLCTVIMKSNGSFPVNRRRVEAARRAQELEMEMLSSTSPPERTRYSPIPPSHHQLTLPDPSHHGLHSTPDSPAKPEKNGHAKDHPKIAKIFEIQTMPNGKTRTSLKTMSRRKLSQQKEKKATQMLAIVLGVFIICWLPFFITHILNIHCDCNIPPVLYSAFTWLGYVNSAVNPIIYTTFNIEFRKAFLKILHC

For the compound `Nc1ccc(F)cc1F`, the Potency entry in test [1], in [2], in test [3], in [4], in test [5] and in [6] was “inactive” each time. In addition, the Potency result in test [7], in test [8], in test [9], in test [10], in [11] and in test [12] was “inactive” each time. In addition, the Potency result in [13], in test [14], in test [15], in test [16] and in test [17] was “inactive” throughout.

Regarding `C=CC(=O)OCC(C)OCC(C)OCC(C)OC(=O)C=C` (stereo unspecified), the Potency was 61.1 µM (active) in test [1] and 24.3 µM (active) in [2]. In addition, the Potency entry in test [3], in test [4], in [5], in test [18], in test [7] and in test [19] was “inactive” each time. The Potency result in [10], in test [11], in test [14], in test [16] and in test [17] was “inactive” each time.

For the compound `O=C(/C=C/c1ccc(O)c(O)c1)O[C@@H]1C[C@@](OC(=O)/C=C/c2ccc(O)c(O)c2)(C(=O)O)C[C@@H](O)[C@@H]1O`, the Potency entry in test [1], in [2], in [3], in [4], in [5] and in [6] was “inactive” each time. In addition, the Potency result in [20], in [7], in [8], in [9], in test [19] and in [10] was “inactive” throughout. Besides, the Potency result in [11], in test [12], in test [13], in test [14], in [15] and in [16] was “inactive” each time. Besides, in test [17], the Potency result is “inactive”.

As for `O=C1c2ccccc2-c2ccccc21`, the Potency result in test [1], in [2], in test [3], in test [4], in test [5] and in [6] was “inactive” in each case. Further, the Potency entry in test [20], in test [7], in test [8], in [19], in test [10] and in test [11] was “inactive” throughout. The Potency result in test [12], in test [13], in test [14], in test [16] and in test [17] was “inactive” each time.

Take `CC1=Nc2ccccc2C1(C)C`: the Potency result in test [1], in test [3], in [4], in test [5], in [6] and in test [20] was “inactive” in each case. The Potency entry in [9], in test [19], in test [10], in test [11], in [13] and in test [15] was “inactive” each time. The Potency result in test [16] and in test [17] was “inactive” throughout. The Potency in test [2] is 43.3 µM (active).

Regarding `COC(=O)Nc1nc2ccc(C(=O)C3CC3)cc2[nH]1`, the Potency result in test [1], in test [3], in test [4], in test [5], in test [18] and in test [9] was “inactive” throughout. Moreover, the Potency result in [19], in test [10], in test [11], in [12], in test [13] and in [14] was “inactive” throughout. Also, the Potency entry in test [16] and in [17] was “inactive” each time. In addition, the Potency in [2] was 8.41 µM (active).

`Cc1cc(C2CCCCC2)n(O)c(=O)c1`: the Potency in test [1] was 13.3 µM (active). The Potency entry in test [2], in test [3], in [4], in test [5], in [18] and in test [7] was “inactive” in each case. Besides, the Potency entry in [14], in test [15] and in test [16] was “inactive” in each case.

As for `O=C(OCCc1ccccc1)c1ccccc1`, the Potency result in test [1], in test [3], in [4], in test [5], in test [6] and in [7] was “inactive” throughout. In addition, the Potency result in [8], in test [9], in test [19], in [11], in [14] and in test [15] was “inactive” throughout. Also, the Potency result in [16] and in [17] was “inactive” in each case. Further, the Potency in [2] was 27.3 µM (active).

Values taken from PubChem BioAssay (Tox21).
